Screens from PubChem BioAssay.
The entries come from a sample that favours hits as a whole.
IMPase Li cell: membrane-permeable IMPase blocker, potentiated with lithium; CHO-M1 cells, IP1 TR-FRET (IP-One), carbachol + lithium; Potency, µM (titrated, usually from 59.4 µM), without a hit: top-dose activity, negative = IMPase inhibition, hits mostly inhibitors; 0.35% of 210,000 active;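 also: IP1 builds up when IMPase is blocked and the TR-FRET signal falls; plate controls were basal vehicle for no effect and high inhibitor control for full effect; nearly all actives have a fitted effect of over 50% in size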
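Lithium-sensitised IP1 accumulation assay; M1-expressing CHO cells treated 30 min at 37C with compound. Competitive antibody detection by time-resolved FRET followed a 10 min room-temperature lysis step.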
NPSR antag: neuropeptide S receptor (human) antagonism, cAMP; 1% of 220,000 active; Potency, µM (highest dose often 38.3 µM), without a hit: top-dose activity change, negative = inhibition, most hits filed as inhibitors; Q6W5P4; AID 1461; CHO-NPSR cells, cAMP TR-FRET, antagonist mode; also: nearly all actives have a fitted effect of over 50% in size
Target sequence (Q6W5P4 whole entry, looked up): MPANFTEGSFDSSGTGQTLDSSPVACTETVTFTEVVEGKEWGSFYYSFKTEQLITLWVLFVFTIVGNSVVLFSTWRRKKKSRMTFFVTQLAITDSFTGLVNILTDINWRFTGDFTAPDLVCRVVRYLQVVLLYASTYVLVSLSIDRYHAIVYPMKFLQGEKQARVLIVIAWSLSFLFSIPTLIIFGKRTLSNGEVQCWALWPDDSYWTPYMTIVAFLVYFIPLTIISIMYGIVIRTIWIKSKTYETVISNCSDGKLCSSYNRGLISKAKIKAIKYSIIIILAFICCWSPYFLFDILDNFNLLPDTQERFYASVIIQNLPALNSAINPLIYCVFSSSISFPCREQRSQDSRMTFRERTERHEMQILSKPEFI
ERK EGF block: EGF-driven ERK pathway inhibition; HEK293-V1b, EGF-stimulated phospho-ERK AlphaScreen; Potency, µM (titrated, usually from 11.5 µM), for inactives: top-dose activity change, negative = inhibition, hits mostly inhibitors; 0.41% of 130,000 active;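 also: plate controls were stimulated vehicle wells for no effect and unstimulated vehicle basal for full effect; nearly all actives have a fitted effect of over 55% in size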
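Phospho-ERK1/2 measured by AlphaScreen (SureFire) after 5 min 25 nM EGF stimulation of V1b-expressing HEK293 cells preincubated 30 min at 37C with titrated compounds; data scaled to DMSO and EGF controls, Hill-fitted AC50.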
Numbers without * were called inactive; ? = inconclusive; nt = not tested or not shown; [ ] = remark or other dose. Calls follow the shape of the dose curve; as a rule, active = well fitted curve in the direction sought with a large enough effect; inconclusive = small, poorly fitted or top-dose-only effect, or another doubt; inactive = no such curve, though single readings can be large; an effect the other way counts as inactive or inconclusive. Unless noted, % is scaled to controls: 0 for no effect and ±100 for the full control effect; potency is read from the fitted curve at half-maximal effect.

SMILES | IMPase Li cell | NPSR antag | ERK EGF block
COCCCNC(=O)c1c(NC(=O)c2ccco2)n(Cc2ccccc2)c2nc3ccccc3nc12 | 14.5%[38.3 µM] | 12.6µM* | nt
CCOc1ccc(-c2nc3ccc(-c4nc5ccc(N6CCN(C)CC6)cc5[nH]4)cc3[nH]2)cc1 | 12.6µM* | nt | nt
CC(C)C(=O)CP(=O)(O)O | -2.4% | nt | nt
C1C[C@@H]2CN(CCCN3CCOCC3)[C@@H](C1)O2 | -5.3% | nt | nt
N#CC(C#N)=NNc1ccc(S(N)(=O)=O)cc1 | nt | -24.5% | -1.2%[57.5 µM]
NC(N)=NCCN=C(N)N | -2.1% | nt | nt
CC(C)c1ccc(N2C(=O)NC(=O)/C(=C/c3cnc(-c4ccccc4)nc3)C2=O)cc1 | 6.6% | -23.5%[46.1 µM] | -4.9%
CC1(C)N=C(N)N=C(N)N1c1cccc(C(=O)Nc2ccc(S(=O)(=O)F)cc2)c1 | 0.4% | nt | nt
CCOP(=S)(OCC)Oc1ccc([N+](=O)[O-])cc1 | 1.1% | nt | nt
CN1/C(=C\C=C\C2=[N+](C)c3ccc4ccccc4c3C2(C)C)C(C)(C)c2ccccc21 | -17.5%[38.3 µM] | 7.94µM* | nt
CC1(C)C[C@H]2C=C(C=O)[C@]3(C=O)C[C@]3(C)[C@H]2C1 | 18.7% | 12.6µM* | 10µM*
Cc1c(P(=S)(c2ccccc2)c2ccccc2)[n+]2ccccc2n1C | 25.5% | 1.26µM* | -10.7%
O=C(CCl)c1ccccc1 | 22.9% | nt | nt
O=[As](O)(O)c1ccc(Cc2ccc([As](=O)(O)O)cc2)cc1 | 3.5% | nt | nt
O=C(Oc1c(Br)cc(Br)c2cccnc12)N1CCCCC1 | 12.6µM* | ? | 9.9%
CC(C)CNC(=O)c1c(N)n(Cc2ccc3c(c2)OCO3)c2nc3ccccc3nc12 | 31.7%[38.3 µM] | 3.16µM* | nt
CC1CCN(S(=O)(=O)c2ccc(NN=C(C#N)C#N)cc2)CC1 | 52.1%[38.3 µM] | 10µM* | nt
c1ccc(CCN2CCOCC2)nc1 | 2.7% | nt | nt
O=C1C=CC(=O)C(Cl)=C1 | 20.6% | nt | nt
CC(C)CN(CC(C)C)c1ccc(C=C2C(=O)NC(=S)NC2=O)cc1[N+](=O)[O-] | 7.5%[38.3 µM] | ? | nt
COC(=O)C1CN(C#N)N(c2ccc(Cl)cc2)C12c1ccccc1-c1ccccc12 (configuration not stated) | 18.4% | 7.94µM* | -1.4%
N[C@@H](CSC1c2ccccc2-c2ccccc21)C(=O)O | -0.4% | nt | nt
CCCNC(=O)c1c(N)n(Cc2ccco2)c2nc3ccccc3nc12 | 19.4%[38.3 µM] | ? | nt
NNc1nncn1N | -8.7% | nt | nt
CN1CCN(c2ccc([N+](=O)[O-])c3no[n+]([O-])c23)CC1 | nt | 10µM* | 10µM*
SMILES | IMPase Li cell | NPSR antag | ERK EGF block
O[N+]1=CC=CCC1=S.On1ccccc1=S.[Zn] | 16.4% | nt | 20µM*
COc1ccc(C[C@@H](N)c2ccc(OC)cc2)cc1 | -1.2% | nt | nt
CC(C)CNC(=O)c1c(N)n(Cc2ccco2)c2nc3ccccc3nc12 | 34.9%[38.3 µM] | 10µM* | nt
CSc1ccc2c(c1)c(CCN)c(C)n2Cc1ccccc1Cl | -4.3% | nt | nt
CC(C)(Cl)Cl | -12.4% | nt | nt
CCN(CC)c1ccc(C=C2C(=O)NC(=S)NC2=O)cc1 | nt | ? | 28.2µM*
C[C@]12CC[C@@H]3[C@H](CCC4=CC(=O)CC[C@]43C)[C@]1(O)CC[C@@]2(O)C(=O)CO | -10.5% | nt | nt
Cc1ccc2nc(N3CCN(C)CC3)[nH]c2c1 | 26.2%[38.3 µM] | -10.3%[46.1 µM] | nt
COc1cc(/C=C2\C(=O)NC(=O)N(c3ccccc3)C2=O)c([N+](=O)[O-])cc1OC | 1.5% | 1.2% | 1.1%[57.5 µM]
C=C1C(=O)O[C@H]2[C@H]1[C@H](OC(=O)CC(=O)O[C@@H]1C[C@@H](C)[C@@H]3C=CC(=O)[C@@]3(C)[C@H]3OC(=O)C(=C)[C@H]13)C[C@@H](C)[C@H]1C=CC(=O)[C@]12C | nt | -18.4% | 12.6%[57.5 µM]
C[n+]1c(/C=C\c2ccc(O)c3ncccc23)[se]c2ccccc21 | 20.4% | nt | nt
CN1CCN(c2ccc(S(C)(=O)=O)cc2[N+](=O)[O-])CC1 | 3.5% | 24.7% | -3.3%
Nc1c(C(=O)Nc2ccc([As](=O)(O)O)cc2)cnc2nnnn12 | 2.3% | nt | nt
O=[N+]([O-])c1c(Cl)c(Cl)cc(Cl)c1Cl | -10.1% | nt | nt
COCCNC(=O)c1c(NC(=O)c2ccc(Br)o2)n(Cc2ccccc2)c2nc3ccccc3nc12 | 2.5% | -41.1% | -3.5%
c1cc(CCN2CCCCC2)ccn1 | -5.8% | nt | nt
O=C1NC(=O)N(Cc2ccccc2)C(=O)/C1=C/c1cnc(-c2ccccc2)nc1 | -4.3% | 10µM* | 0.4%
COC(=O)[C@]1(C)CC[C@@]2(C)CC[C@@]3(C)C4=CC=C5C(=CC(=O)C(O)=C5C)[C@@]4(C)CC[C@@]3(C)C2C1 (some centres not stated) | 29.4% | nt | 14.1µM*
C=CC1CC=CCC1 (configuration not stated) | -14.8% | nt | nt
Nc1ccc(S(=O)(=O)c2ccc(NCN3C(=O)NC(=O)C(=O)C3=O)cc2)cc1 | -6.5% | nt | nt
CCNC(=O)[C@@H]1O[C@@H](n2cnc3c(N)ncnc32)[C@H](O)[C@H]1O | 2.0% | nt | -13.6%
CN(C)C1C(=O)C(C(N)=O)=C(O)[C@@]2(O)C(=O)C3=C(O)c4c(O)cccc4[C@@](C)(O)C3CC12 (some centres not stated) | 3.98µM* | nt | 3.5%
O=C(O)C(C(=O)O)P(=S)(S)c1ccccc1 (configuration not stated) | -8.9% | nt | nt
NCCP(=O)(O)O | -11.9% | nt | nt
CC(C)OCCCNC(=O)c1c(N)n(Cc2cccs2)c2nc3ccccc3nc12 | 2.9%[38.3 µM] | 10µM* | nt
SMILES | IMPase Li cell | NPSR antag | ERK EGF block
Cc1c([C@@H](C)C2NC[C@H](C)C[C@@H]2O)ccc2c1C[C@@H]1[C@H]2CC=C2C[C@@H](O)CC[C@@]21C (some centres not stated) | 5.8% | nt | nt
O=[N+]([O-])/C=C/c1c(OCc2ccccc2)ccc2ccccc12 | 49.1%[38.3 µM] | 6.31µM* | nt
CC(C)CCNC(=O)c1c(N)n(Cc2ccc3c(c2)OCO3)c2nc3ccccc3nc12 | -6.8%[38.3 µM] | ? | nt
N=C(N)SCc1ccc(Cl)c2ccccc12 (tested in a mixture with another compound) | -3.5% | nt | nt
CN1/C(=C\C=Nc2ccccc2)C(C)(C)c2ccccc21 | nt | ? | -15.9%[57.5 µM]
C[C@@]12CC[C@H](O[C@@H]3O[C@H](CO)[C@@H](O)[C@H](O)[C@@H]3O)C[C@@H]1CC[C@H]1[C@H]2CC[C@@]2(C)[C@@H](C3=CCOC3=O)CC[C@]12O | -0.1% | nt | nt
CC(C)CCn1c(N)c(C(=O)NCc2cccs2)c2nc3ccccc3nc21 | -2.0%[38.3 µM] | -16.9%[46.1 µM] | nt
O=C(Oc1c(Cl)cc(Cl)c2ccccc12)N1CCCCC1 | 23.0%[38.3 µM] | ? | nt
C=C1C(=O)O[C@@H]2C[C@@H](C)[C@@H]3C=CC(=O)[C@@]3(C)[C@@H](OC(=O)CC(=O)O[C@H]3[C@@H]4C(=C)C(=O)O[C@@H]4C[C@@H](C)[C@@H]4C=CC(=O)[C@]43C)[C@H]12 | nt | ? | 4.47µM*
CCNC(=O)[C@H]1O[C@@H](n2cnc3c(N)ncnc32)[C@H](O)[C@@H]1O | -9.0% | 15.2% | 8.91µM*
O=C(O)CNC(=O)c1ccc([As](=O)(O)O)cc1 | 1.5% | nt | nt
CN1C(=O)NC(=O)/C(=C\C=C\c2ccccc2[N+](=O)[O-])C1=O | 13.1% | 10µM* | ?
CNc1cc(Cl)c2nonc2c1[N+](=O)[O-] | 28.9% | 10µM* | ?
C=CC(C)(C)c1c2c(c(O)c3c(=O)c4ccc(O)c(O)c4oc13)C=CC(C)(C)O2 | 32.8% | nt | -2.0%
